697 NFkB inh = inhibitors of PMA/ionomycin-induced NF-kB reporter, 697 cells, primary screen, B-cell NF-kB inhibitor project, cell-based, luminescence, uHTS; 697 B-cell NF-kB luciferase reporter, 16 h; inhibition, % at 4 µM; 0.33% of 330,000 active; in the data active means inhibition above about 35%
Gli-Sufu block = Gli-Sufu pathway antagonists, primary screen, luciferase luminescence, Sufu-KO-LIGHT cells, uHTS | Sufu-KO-LIGHT fibroblasts, Gli luciferase reporter luminescence | inhibition, % at 5 µM | 0.74% of 340,000 active | AID 588413, 2011;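 active means inhibition above about 55%, limit read from the data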
Mdm2 MdmX PPI = inhibitors of human Mdm2-MdmX association, primary screen, cell-based, luminescence, split luciferase, SaOS-2, uHTS; Protein Mdm4 (Homo sapiens) + E3 ubiquitin-protein ligase Mdm2 (Homo sapiens), …; SaOS-2 split-luciferase Mdm2/MdmX complementation; inhibition, % at 8 µM; 3% of 330,000 active;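 active means inhibition of at least 50% at 8 µM in the primary screen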
Target sequence (O15151 whole entry, looked up): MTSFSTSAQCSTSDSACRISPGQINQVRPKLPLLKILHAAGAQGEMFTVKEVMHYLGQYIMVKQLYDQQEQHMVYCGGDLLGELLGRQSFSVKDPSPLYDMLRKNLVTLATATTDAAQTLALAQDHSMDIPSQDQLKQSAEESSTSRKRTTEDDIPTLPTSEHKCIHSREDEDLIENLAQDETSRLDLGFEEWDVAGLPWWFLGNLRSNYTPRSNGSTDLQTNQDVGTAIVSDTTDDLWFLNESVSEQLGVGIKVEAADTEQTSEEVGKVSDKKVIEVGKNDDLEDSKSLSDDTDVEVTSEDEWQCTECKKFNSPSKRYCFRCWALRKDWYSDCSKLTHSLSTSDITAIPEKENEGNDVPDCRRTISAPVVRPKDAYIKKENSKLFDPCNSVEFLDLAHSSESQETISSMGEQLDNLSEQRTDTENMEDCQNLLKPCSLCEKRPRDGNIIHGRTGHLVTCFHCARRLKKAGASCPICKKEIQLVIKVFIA
Target sequence (Q00987 whole entry, looked up): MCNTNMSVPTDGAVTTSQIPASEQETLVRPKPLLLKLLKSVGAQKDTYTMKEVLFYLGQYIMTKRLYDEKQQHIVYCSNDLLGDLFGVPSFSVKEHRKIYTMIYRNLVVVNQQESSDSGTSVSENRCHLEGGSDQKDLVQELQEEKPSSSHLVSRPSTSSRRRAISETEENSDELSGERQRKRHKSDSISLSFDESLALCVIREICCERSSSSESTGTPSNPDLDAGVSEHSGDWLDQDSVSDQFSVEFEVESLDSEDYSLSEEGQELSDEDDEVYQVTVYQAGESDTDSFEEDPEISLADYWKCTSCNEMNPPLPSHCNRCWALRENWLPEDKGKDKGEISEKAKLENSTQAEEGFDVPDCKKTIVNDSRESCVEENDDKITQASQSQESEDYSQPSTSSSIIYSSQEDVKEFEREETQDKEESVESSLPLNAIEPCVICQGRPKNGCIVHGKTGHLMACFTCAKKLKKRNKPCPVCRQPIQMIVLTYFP
Jurkat NFkB inh = inhibitors of induced NF-kB luciferase reporter, primary screen, TCR NF-kB activation inhibitor project, cell-based, luminescence, uHTS; Jurkat, PMA/ionomycin-induced NF-kB luciferase reporter; inhibition, % at 4 µM; 0.53% of 330,000 active; in the data active means inhibition above about 50%
Shn3 3UTR inh = reduction of Shn3 3'UTR firefly luciferase signal, primary screen, Schnurri-3 inhibitor project, cell-based, Clone20 osteoblasts, set 2. Clone20 osteoblast Shn3 3'UTR firefly luciferase, 24 h. inhibition, % at 12.5 µM. 0.52% of 360,000 active. AID 588674, 2011;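 active means mean inhibition of at least 75% with every replicate also reaching 75%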
Mdm2 MdmX conf = Mdm2-MdmX complex disruptors, retested hits, confirmation, luminescence, single concentration; shares compounds with Mdm2 MdmX PPI; Mdm2-MdmX binding, luminescent assay; inhibition, % at 8 µM; 55% of 10,000 active; in the data active means inhibition above about 40%
FLuc counter = full-length luciferase signal inhibition, confirmation, counter-screen for Mdm2/MdmX interaction inhibitor project, cell-based, single concentration, SaOS-2. AID 504607, 2011. shares compounds with Mdm2 MdmX PPI. inhibition, % at 8 µM. SaOS-2 full-length luciferase counterscreen, luminescence. 77% of 6,200 active;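 active means mean inhibition at 8 µM reaching about 37%, which flags the compound as non-specific, limit read from the data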;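 further: p53-null SaOS-2 cells with luciferase driven by a doxycycline-inducible promoter; compound on cells about two nights before reading with doxycycline added after day one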
Each line names hits and unclear results; the compound was inactive in the other large screens (follow-up assays come after a bar, where shown). A selection: hits, their analogues and other compounds. The true share with any hit is near 3.8%.

COc1ccc2nc(C)cc(N/N=C/c3cccc(OC)c3O)c2c1	Mdm2 MdmX PPI 100 | Mdm2 MdmX conf inactive
CC[C@]12c3[nH]c4cc(-c5ccco5)ccc4c3CCN1C(=O)[C@@H](CC(=O)NC/C=C(\C)CCC=C(C)C)C[C@@H]2C(=O)N1CCN(C(=O)C2CC2)CC1	none (no result: Jurkat NFkB inh)
CCN1C(=O)[C@H]2[C@@H](c3ccc(-c4cccc(Cl)c4)cc3)N[C@@](CC(C)C)(C(=O)OC)[C@H]2C1=O	Mdm2 MdmX PPI 52 | Mdm2 MdmX conf inactive
COC(=O)[C@]1(Cc2ccccc2)N[C@H](c2ccc(-c3cccc(Cl)c3)cc2)[C@@H]2C(=O)N(C)C(=O)[C@@H]21	Mdm2 MdmX PPI 55 | Mdm2 MdmX conf inactive | FLuc counter 74
CCN(CCCNC(=O)COc1cc(=O)n(CC)c2ccccc12)c1ccccc1	Mdm2 MdmX PPI 61 | Mdm2 MdmX conf inactive
O=C(Nc1cc(S(=O)(=O)N2CCOCC2)ccc1N1CCOCC1)c1ccc([N+](=O)[O-])s1	none
Nc1cccc(C(=O)Nc2cccc3ncccc23)c1	none
Cc1ccc(N2C(=O)CC(Sc3nc4ccccc4o3)C2=O)cc1Cl (centres undefined)	Mdm2 MdmX PPI 89 | Mdm2 MdmX conf inactive
COc1cc(NC(=O)c2ccccc2F)ccc1NC(=O)c1cc2ccccc2o1	Mdm2 MdmX PPI 68 | Mdm2 MdmX conf inactive | FLuc counter 63
COC(=O)c1ccc(C)c(NS(=O)(=O)c2ccc(OC)cc2)c1	Mdm2 MdmX PPI 70 | Mdm2 MdmX conf 60 | FLuc counter 100
C[C@H]1CN([C@@H](C)CO)S(=O)(=O)c2ccc(Br)cc2O[C@@H]1CN(C)C(=O)C1CCOCC1	none (no result: 697 NFkB inh, Gli-Sufu block, Mdm2 MdmX PPI, Jurkat NFkB inh)
C=CCn1c(SCC(=O)c2[nH]c(C)c(C(=O)OCC)c2C)nc2scc(-c3ccccc3)c2c1=O	Mdm2 MdmX PPI 95 | Mdm2 MdmX conf 60 | FLuc counter 46
COc1ccccc1-c1nnc(SCC(=O)Nc2ccc(Cl)cc2Cl)o1	none
O=C(COC(=O)c1ccc(F)c([N+](=O)[O-])c1)NC(=O)NCc1ccccc1	Mdm2 MdmX PPI 73.1 | Mdm2 MdmX conf inactive
CCOC(=O)C1=C(c2ccccc2)NC(N)=NC1c1ccc(OCc2ccc(C(=O)OC)cc2)cc1 (centres undefined)	Mdm2 MdmX PPI 100 | Mdm2 MdmX conf inactive | FLuc counter 72
CCn1c(SCC(=O)Nc2ccc(NC(C)=O)cc2)nc2c([nH]c3ccccc32)c1=O	Mdm2 MdmX PPI 52 | Mdm2 MdmX conf 44 | FLuc counter 44
CCCCCc1cc(=O)oc2c(C(CCN3CCCC(C)C3)c3cc(OC)c(OC)c(OC)c3)c(OC)cc(OC)c12 (centres undefined)	Mdm2 MdmX PPI 100 | Mdm2 MdmX conf 52 | FLuc counter 43
COc1cc(NC(=O)c2ccc(F)cc2)ccc1NC(=O)c1cc2ccccc2o1	none
Cc1cccn2c(=O)c(C=Nc3ccc(Cl)cc3)c(NCCO)nc12	none
Cc1ccc(-c2nc3cccnc3s2)cc1NC(=O)c1ccco1	none
CCc1ccc(Nc2n[n+](-c3ccccc3)c(-c3c(Cl)cccc3Cl)s2)cc1	Mdm2 MdmX PPI 100, Shn3 3UTR inh 92 | Mdm2 MdmX conf 96 | FLuc counter 56
Nc1c(N(C(=O)Nc2ccc(Cl)c(Cl)c2)C2CCCC2)c(=O)[nH]c(=O)n1Cc1ccccc1	Mdm2 MdmX PPI 78 | Mdm2 MdmX conf inactive
Cc1ncsc1C(=O)Nc1nc2c(s1)CCCC2	none
Cc1nc(SCC(=O)N2c3ccccc3NC(=O)CC2C)c2c(C)c(C)sc2n1 (centres undefined)	none
CC1(C)CC(=O)C2=C(C1)NC1=C(C(=O)c3ccccc31)C2c1ccc(Cl)cc1 (centres undefined)	Mdm2 MdmX PPI 58 | Mdm2 MdmX conf inactive
N#CC1=C(SCC(N)=O)NC2=C(C(=O)c3ccccc32)C1c1ccc(Cl)cc1 (centres undefined)	Mdm2 MdmX PPI 50 | Mdm2 MdmX conf inactive
C/C(=N\N=C1\NC(=O)C(Cc2ccccc2)S1)c1ccccc1 (centres undefined)	none
Cc1nn(-c2ccccc2)c(Cl)c1C(=O)OCC(=O)NCCc1ccccc1	none
CC(=Cc1ccccc1)C=C1SC(=S)N(CCCC(=O)Nc2ccc(C(=O)O)c(O)c2)C1=O	none (no result: 697 NFkB inh, Gli-Sufu block, Mdm2 MdmX PPI, Jurkat NFkB inh)
COC(=O)C1=C(C)N(Cc2ccccc2)C(=NCc2cccc(C(F)(F)F)c2)N[C@H]1c1cccc(C(F)(F)F)c1	Mdm2 MdmX PPI 100 | Mdm2 MdmX conf 100 | FLuc counter 49
COc1cc(OC)cc(-c2nnc(NC(=O)CCS(=O)(=O)c3ccc(C)cc3)o2)c1	Mdm2 MdmX PPI 51 | Mdm2 MdmX conf 61 | FLuc counter 72
O=C(CNc1ccc(F)cc1)N/N=C/c1c(O)ccc2ccccc12	Mdm2 MdmX PPI 72, Shn3 3UTR inh 92 | Mdm2 MdmX conf 77 | FLuc counter inactive
Cc1cc(-c2n[nH]c(=S)n2Cc2ccco2)nn1C	none
COCCCNc1nc(N)c([N+](=O)[O-])c(Nc2ccccc2OC)n1	Mdm2 MdmX PPI 61.1 | Mdm2 MdmX conf inactive
COc1ccccc1N(CC(=O)N/N=C/c1c(O)ccc2ccccc12)S(C)(=O)=O	Mdm2 MdmX PPI 77 | Mdm2 MdmX conf 77 | FLuc counter inactive
O=C(/C=C/c1ccc(Cl)cc1)NC(=S)Nc1ccc(NC(=O)c2ccco2)cc1	none (no result: 697 NFkB inh, Mdm2 MdmX PPI, Jurkat NFkB inh)
CN(C)CCNC(=O)Cc1ncc(C(F)(F)F)cc1Cl	none
Cc1ccc(C)c(N2CCN(CCCNC(=O)CCC(=O)N3CCOc4ccc(Cl)cc43)CC2)c1	Mdm2 MdmX PPI 78 (no result: Gli-Sufu block, Shn3 3UTR inh) | Mdm2 MdmX conf 43 | FLuc counter 56
Cc1cccn2cc(-c3c[nH]c4ccccc34)nc12	none
CN(C)N=Nc1ccc(S(N)(=O)=O)cc1	none
CC(O)(c1ccc(F)c(F)c1)c1nc(-c2ccc(S(C)(=O)=O)cc2)cs1 (centres undefined)	none (no result: 697 NFkB inh, Gli-Sufu block, Mdm2 MdmX PPI, Jurkat NFkB inh)
COc1ccc(-c2nsc3c(N4CCCCC4)ncnc23)cc1	Mdm2 MdmX PPI 66 | Mdm2 MdmX conf 70 | FLuc counter 55
CCOc1ccccc1CN1CCNC(=O)C1CC(=O)NCCc1ccccn1 (centres undefined)	none
COc1cc(NC(=O)c2ccc(Br)cc2)ccc1NC(=O)c1cc2ccccc2o1	none
COc1cccc(C(=O)Oc2c(CN3CCOCC3)cc(Cl)c3cccnc23)c1	Mdm2 MdmX PPI 53.5 | Mdm2 MdmX conf 56.1 | FLuc counter 49.4
CCn1c(/C=C/N(C(C)=O)c2ccccc2)[n+](CCCS(=O)(=O)[O-])c2cc(Cl)c(Cl)cc21	none
COc1ccc(Cc2[nH]n3c(=O)cc(C)nc3c2-c2ccccc2)cc1	none
CC(C)N1CCC1(C)C(=O)Nc1ccc(-n2cccc2)cc1 (centres undefined)	none (no result: 697 NFkB inh, Gli-Sufu block, Mdm2 MdmX PPI, Jurkat NFkB inh)
CC(=O)Nc1ccc(C(=O)CN2C(=O)NC3(CCOc4ccccc43)C2=O)c(F)c1 (centres undefined)	none

Source: PubChem
